The record followed here is PubChem BioAssay AID720706 (Broad Institute, 2013).

Structures are written as SMILES. Where “and” joins values, the source holds several entries; their conditions need not be identical. Equal values may be shown once. In all, about 350,000 compounds went through this assay and about 5,500 (1.6%) were called active.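 How the source made its calls: active means significant combined selectivity score with lowered wild-type GFP, culture density cut under 30%, mutant RFP and density less affected; inactive means any of these conditions unmet.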 Shown is part of a subset that was picked to be rich in actives.

The test is described as follows: reduced GFP signal of wild-type E. coli, primary screen, bacterial rRNA inhibitor project, GFP/RFP fluorescence, OD600, single point (AID 720706). Particulars: E. coli WT GFP vs humanized-ribosome RFP mutants, 24 h; GFP signal change (wild-type ribosome): stronger effect = lower value, DMSO median 0, no signal -100; OD600 change: measured here: OD600 growth, DMSO median 0, no signal -100; RFP signal change: measured here: RFP humanized mutant strains, DMSO median 0, no signal -100, concentration not given here.
As to `O=[N+]([O-])c1ccc(N2CCN(c3ccc(O)cc3)CC2)c(Cl)c1`, the GFP signal change (wild-type ribosome) was -7.92% (inactive), the OD600 change amounted to 0.78% and the RFP signal change was 1.58%.

Take `COCC(=O)Nc1ccc2c(c1)C(=O)N(C)C[C@@H](OC)[C@@H](C)CN(CC1CCCCC1)[C@@H](C)CO2`: the GFP signal change (wild-type ribosome) was 0.911% (inactive), the OD600 change was 5.47% and the RFP signal change was -0.068%.

On to `O=C(NCC[C@H]1CC[C@H](NS(=O)(=O)c2ccccc2)[C@H](CO)O1)c1cc(Cl)cc(Cl)c1`, for which the GFP signal change (wild-type ribosome) was -5.21% (inactive), the OD600 change was found to be -26.1% and the RFP signal change was determined as 22%.

In the case of `COC(=O)c1c(-c2ccc(C)cc2)csc1N`, the GFP signal change (wild-type ribosome) is -1.07% (inactive), the OD600 change is -0.1% and the RFP signal change came to 43.8%.

As for `Cc1nc2ccccc2nc1N/N=C/c1ccc(O)cc1O`, the GFP signal change (wild-type ribosome) was -17.1% (active), the OD600 change is -1% and the RFP signal change is 6.07%.

Consider `COC(=O)C1=C(C)N(Cc2cccc(C(F)(F)F)c2)C(=NCc2ccccc2)NC1c1ccc(Cl)cc1` (centres undefined), for which the GFP signal change (wild-type ribosome) was -51.5% (inactive), the OD600 change is -79.1% and the RFP signal change was -15.9%.

Consider `Cc1[nH]c2ccccc2c1SCC(=O)Nc1nccs1`, for which the GFP signal change (wild-type ribosome) is -21.9% (active), the OD600 change was -16.9% and the RFP signal change was -2.17%.

In the case of `CCNC(=O)[C@@H]1[C@@H](CO)[C@@H]2Cn3c(ccc(C4=CCCCC4)c3=O)[C@@H]2N1Cc1ccccc1F`, the GFP signal change (wild-type ribosome) was 1.16% (inactive), the OD600 change is -2.39% and the RFP signal change is 5.54%.

Take `S=C(Nc1ccc(Br)cc1Cl)N1CCC2(CC1)OCCO2`: the GFP signal change (wild-type ribosome) is -18.4% (inactive), the OD600 change was -20.4% and the RFP signal change was -6.29%.

In the case of `N#CCSc1nn(-c2ccc(F)cc2)c(=S)s1`, the GFP signal change (wild-type ribosome) is -34% (active), the OD600 change is -20.7% and the RFP signal change is -5.63%.

For `C[C@@H](O)C#Cc1ccc([C@H]2[C@H]3CN(C(=O)c4ccc5c(c4)OCO5)CCCCN3[C@H]2CO)cc1`, the GFP signal change (wild-type ribosome) was 3.47% (inactive), the OD600 change is -9% and the RFP signal change came to 2.17%.

Regarding `COc1ccc(NC(=O)Nc2ccc3c(c2)C(=O)N([C@H](C)CO)C[C@@H](C)[C@H](CN(C)C(=O)Cc2ccccc2)OCCCC[C@H](C)O3)cc1`, the GFP signal change (wild-type ribosome) was -0.637% (inactive), the OD600 change was -0.596% and the RFP signal change is 2.91%.

`Cc1ccccc1-c1ccc([C@H]2[C@@H](CO)N3C(=O)CN(C(=O)c4cccnc4)C[C@@H]23)cc1`: the GFP signal change (wild-type ribosome) was 3.51% (inactive), the OD600 change was 8.18% and the RFP signal change is -0.0435%.

Take `CCc1nc2ccccc2c(C(=O)OC2CCCCC2=O)c1C` (centres undefined): the GFP signal change (wild-type ribosome) was -34.4% (active), the OD600 change is -20.5% and the RFP signal change is 3.94%.

Regarding `COc1cccc(OC)c1C(=O)N1CCN(Cc2ccccc2F)CC1`, the GFP signal change (wild-type ribosome) was 11.6% (inactive), the OD600 change worked out at 16.8% and the RFP signal change turned out to be 0.962%.

Take `C[C@H]1CN([C@@H](C)CO)C(=O)CCCn2nncc2CO[C@@H]1CN(C)C(=O)Nc1ccc(N2CCN(C)CC2)cc1`: the GFP signal change (wild-type ribosome) was 22.4% (inactive) and -1.77% (inactive); the OD600 change was 13.6% and 7.97%; the RFP signal change was 3.72% and -0.742%.

For the compound `C(=N\Nc1ccc2ccccc2n1)/c1ccc2c(c1)OCO2`, the GFP signal change (wild-type ribosome) is -21.9% (active), the OD600 change is 16.6% and the RFP signal change is -0.634%.

Take `COc1ccc(/C=C/C(=O)Nc2cccnc2)cc1OC`: the GFP signal change (wild-type ribosome) is -20.8% (active), the OD600 change is -6.64% and the RFP signal change worked out at -4.77%.

Regarding `Cc1ccc(Cn2nnc3c(=O)[nH]c(C4CCN(S(=O)(=O)/C=C/c5ccccc5)CC4)nc32)cc1`, the GFP signal change (wild-type ribosome) is -1.02% (inactive), the OD600 change stood at -8.59% and the RFP signal change was 5.14%.

Consider `C[C@H](CO)N1C[C@H](C)[C@@H](CN(C)C(=O)c2ccncc2)Oc2cc(/C=C/c3ccccc3)ccc2S1(=O)=O`, for which the GFP signal change (wild-type ribosome) was -0.655% (inactive), the OD600 change is -10% and the RFP signal change worked out at 0.748%.

For the compound `O=C(N/N=C/c1cccc(O)c1)c1cc2c(ccc3ccccc32)o1`, the GFP signal change (wild-type ribosome) is -16.9% (inactive), the OD600 change was -25.4% and the RFP signal change was found to be 6.33%.

For `CCN(CC)C(=O)Oc1ccc(Br)cc1C(=O)Nc1ccc(F)c(Cl)c1`, the GFP signal change (wild-type ribosome) was -28% (active), the OD600 change was -13.7% and the RFP signal change is -1.17%.

As for `CCC(=O)N1CC(=O)N2[C@H](CO)[C@@H](c3ccc(-c4ccc(C(=O)N(C)C)cc4)cc3)[C@H]2C1`, the GFP signal change (wild-type ribosome) was 4.58% (inactive), the OD600 change was 2.18% and the RFP signal change worked out at -2.34%.

With `Cc1ccc(NC(=O)Nc2cc(-c3ccccc3)nn2C)cc1Cl`, the GFP signal change (wild-type ribosome) was -40.1% (active), the OD600 change is 5.55% and the RFP signal change is -13.4%.

`CN1C(CC(=O)Nc2ccc(Br)cc2)c2ccccc2CC1(C)C` (centres undefined): the GFP signal change (wild-type ribosome) is -26.3% (active), the OD600 change is -20.9% and the RFP signal change was -0.455%.

With `C[C@@H]1CN([C@@H](C)CO)S(=O)(=O)c2ccc(C#Cc3cccnc3)cc2O[C@@H]1CN(C)C`, the GFP signal change (wild-type ribosome) was 11% (inactive), the OD600 change is 15.5% and the RFP signal change was 0.337%.

On to `COC(=O)[C@@]1(C)[C@H]2C(=O)N(Cc3ccccc3)C(=O)[C@H]2[C@H]2CN=C(SCC3CC3)N21`, for which the GFP signal change (wild-type ribosome) was -47.6% (inactive), the OD600 change worked out at -80% and the RFP signal change is -15.4%.

Consider `C=C1CCC(N(O)c2cc(C)on2)C(=C)CCC2C1CC2(C)C` (centres undefined), for which the GFP signal change (wild-type ribosome) is -20.5% (active), the OD600 change is -3.66% and the RFP signal change was 1.7%.

As to `O=C(NC1CCN(C(=S)Nc2ccc(Cl)cc2)CC1)C1CCCCC1`, the GFP signal change (wild-type ribosome) is 6.47% (inactive), the OD600 change worked out at 11.2% and the RFP signal change came to 0.251%.

Regarding `O=C(CNC(=O)Cc1ccccc1)N=Nc1c(O)[nH]c2ccc(Br)cc12`, the GFP signal change (wild-type ribosome) was -1.63% (inactive), the OD600 change is 10% and the RFP signal change is 0.336%.

Regarding `CC(=O)Nc1cccc(NC(=O)c2ccc3c(c2)CCN3S(C)(=O)=O)c1`, the GFP signal change (wild-type ribosome) was -1.52% (inactive), the OD600 change is 7.81% and the RFP signal change was 5.89%.

Consider `CO[C@H]1CN(C)C(=O)c2ccc(NC(=O)c3ccccc3F)cc2OC[C@H](C)N(C(=O)c2ccccc2F)C[C@H]1C`, for which the GFP signal change (wild-type ribosome) is -0.558% (inactive), the OD600 change is -1.65% and the RFP signal change was 0.417%.

As to `CCCNC(=O)N1C[C@H]2[C@@H](c3ccccc31)[C@H](CO)N2C(=O)NC(C)C`, the GFP signal change (wild-type ribosome) is 2.8% (inactive), the OD600 change is 10.8% and the RFP signal change is 1.99%.

With `C[C@H](CO)N1C[C@H](C)[C@H](CN(C)Cc2ccc(C(=O)Nc3ccccc3N)cc2)Oc2ccc(NC(=O)Nc3ccccc3)cc2CC1=O`, the GFP signal change (wild-type ribosome) was -24.5% (inactive), the OD600 change was -22.3% and the RFP signal change was 1.58%.

Turning to `Cc1noc(C)c1NC(=O)N(C)C[C@@H]1Oc2ccc(NC(=O)CCN3CCOCC3)cc2CC(=O)N([C@H](C)CO)C[C@@H]1C`, the GFP signal change (wild-type ribosome) was -0.675% (inactive), the OD600 change was 4.65% and the RFP signal change was -1.87%.

Take `Cc1nn(-c2ccccc2)c(C)c1/C=N/NC(=O)CSc1nc2ccccc2c(=O)n1-c1ccccc1`: the GFP signal change (wild-type ribosome) is 14.9% (inactive), the OD600 change came out at 17.7% and the RFP signal change was -2.02%.

As for `CS(=O)(=O)N(CC(=O)N1CCN(Cc2ccccc2)CC1)c1ccc2c(c1)OCCO2`, the GFP signal change (wild-type ribosome) was 3.15% (inactive), the OD600 change is 8.73% and the RFP signal change is -8.62%.

As to `CC=Cc1ccc2n(c1=O)C[C@@H]1[C@@H](CO)[C@H](C(=O)NCCc3ccccc3)N(C(C)=O)[C@H]21` (mixture of isomers), the GFP signal change (wild-type ribosome) was 0.861% (inactive), the OD600 change is 2.27% and the RFP signal change was -0.668%.

In the case of `CCCCCn1nnnc1C1c2ccccc2C(=O)N1Cc1ccco1` (centres undefined), the GFP signal change (wild-type ribosome) was -4.73% (inactive), the OD600 change is -2.58% and the RFP signal change is -0.015%.

On to `C=CCOc1ccc(/C=C2\SC(=S)N(CCC(=O)O)C2=O)cc1`, for which the GFP signal change (wild-type ribosome) is -32.4% (active), the OD600 change is -18.9% and the RFP signal change is -4.79%.

As to `Cc1cc(C)cc(OCC(=O)Nc2ccc(N3CCOCC3)cc2N2CCOCC2)c1`, the GFP signal change (wild-type ribosome) was -2.33% (inactive), the OD600 change was determined as 6.13% and the RFP signal change was 0.039%.

For `CC(C)C#Cc1ccc2c(c1)O[C@@H](CN(C)C(=O)CN(C)C)[C@@H](C)CN([C@H](C)CO)S2(=O)=O`, the GFP signal change (wild-type ribosome) was 2.76% (inactive), the OD600 change was 1.18% and the RFP signal change was -1.07%.

As to `CCN(CC)CCn1c2c(c(SCC(=O)Nc3nc4ccccc4s3)nc1=O)CCCC2`, the GFP signal change (wild-type ribosome) was -8.54% (inactive), the OD600 change is -9.96% and the RFP signal change is 4.44%.
